Assay [1] in a line: antimalarial activity against Dd2 strain (AID 2302;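 active = growth inhibition above 50% at the single 2 µM test dose, taken to imply half-maximal potency below 2 µM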;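 note: 0% = DMSO untreated growth and 100% = chloroquine plus artemisinin killed control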). The settings on record: P. falciparum Dd2 in RBCs, LDH growth readout, 72 h; at 2 µM; active compounds read high.
Assay [2] can be described thus: HepG2 cytotoxicity, primary screen, cytotoxicity control for P. falciparum antimalarial project, cell-based, ATP luminescence (AID 2303;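 active = inhibition above 50%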;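 note: 0% = DMSO wells and 100% = digitonin-killed cells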). The note with it: HepG2 viability, 24-48 h, at 10 µM, active compounds read high.
For assay [3], the target named is L-lactate dehydrogenase (Plasmodium falciparum (isolate CDC / Honduras)) (UniProt Q27743). Briefly: PfLDH activity inhibition – cell lysate, 3D7 strain, counter-screen for P. falciparum growth inhibition project (AID 2304).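 Note: 0% = vehicle and 100% = reference inhibitor.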 The note with it: P. falciparum 3D7 crude extract, LDH APAD/NBT absorbance; at 2 µM; active compounds read high. Background: Counterscreens check selectivity or assay interference.

A short description of assay [4]: inhibition of 3D7 malaria parasite growth – strain 3D7 (AID 2306).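 Note: 0% = DMSO wells and 100% = chloroquine plus artemisinin control wells.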 The note with it: P. falciparum 3D7 erythrocytic growth, LDH absorbance, 72 h; at 2 µM; active compounds read high.
Assay [5] concerns the target Calcium-dependent protein kinase 1 (Plasmodium falciparum (isolate 3D7)) (UniProt P62344). The experiment in a line: PfCDPK1 kinase inhibitors, biochemical, TCAMS library (AID 1159585; cut-off not given, nearly all actives have IC50 up to about 0.98 µM;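 note: inhibitors leave more ATP so luminescence rises with inhibition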). The settings on record: recombinant PfCDPK1, Kinase-Glo ATP depletion luminescence.
The target of assay [6] is Plasmodium falciparum protein kinase 6 (PK6, PF3D7_1337100) (UniProt Q8IDW1). The experiment in a line: PfPK6 kinase inhibitors, biochemical, TCAMS library (AID 1159586). The settings on record: recombinant PfPK6, Kinase-Glo ATP depletion luminescence.
The target in assay [7] is Protein kinase 7 (PK7), Plasmodium falciparum 3D7 (PF3D7_0213400) (UniProt Q7YTF7). Briefly: inhibition of Plasmodium PK7 catalytic activity – biochemical, TCAMS antimalarial set, Kinase-Glo luminescence (AID 1159587). The note with it: recombinant PfPK7, Kinase-Glo ATP depletion luminescence.
Assay [8] concerns the target Calcium-dependent protein kinase 4 (Plasmodium falciparum (isolate 3D7)) (UniProt Q8IBS5). Briefly: PfCDPK4 kinase inhibitors, biochemical, TCAMS library (AID 1159588; cut-off not given, nearly all actives have IC50 up to about 0.91 µM). The note with it: recombinant PfCDPK4, Kinase-Glo ATP depletion luminescence. For orientation: Kinase-Glo reads ATP consumption through a luciferase reaction.

Broadly, the inhibition is the change of the read-out against control, counted positive when it falls.

Values without a mark were called inactive. For some of these results: Results with a measured potency or affinity are listed apart. Activity calls are given as the source filed them. Unless noted, the rule behind the calls is not given here.

Calcium-dependent protein kinase 1 (Plasmodium falciparum (isolate 3D7)), sequence (P62344 whole entry, looked up): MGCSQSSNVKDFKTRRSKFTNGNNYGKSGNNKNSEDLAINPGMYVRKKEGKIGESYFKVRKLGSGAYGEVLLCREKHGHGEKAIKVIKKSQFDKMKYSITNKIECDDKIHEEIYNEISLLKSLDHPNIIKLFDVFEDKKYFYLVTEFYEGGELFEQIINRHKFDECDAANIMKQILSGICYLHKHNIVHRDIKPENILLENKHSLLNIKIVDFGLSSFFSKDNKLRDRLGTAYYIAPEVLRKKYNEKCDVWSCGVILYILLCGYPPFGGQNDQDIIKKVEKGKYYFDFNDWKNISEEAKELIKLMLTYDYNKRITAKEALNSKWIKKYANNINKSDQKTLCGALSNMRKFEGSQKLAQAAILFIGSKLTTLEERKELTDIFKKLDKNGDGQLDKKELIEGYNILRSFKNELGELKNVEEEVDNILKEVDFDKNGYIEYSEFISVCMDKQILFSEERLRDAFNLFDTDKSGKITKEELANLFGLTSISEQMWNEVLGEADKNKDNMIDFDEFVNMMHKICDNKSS
Plasmodium falciparum protein kinase 6 (PK6, PF3D7_1337100), sequence (Q8IDW1 1-305): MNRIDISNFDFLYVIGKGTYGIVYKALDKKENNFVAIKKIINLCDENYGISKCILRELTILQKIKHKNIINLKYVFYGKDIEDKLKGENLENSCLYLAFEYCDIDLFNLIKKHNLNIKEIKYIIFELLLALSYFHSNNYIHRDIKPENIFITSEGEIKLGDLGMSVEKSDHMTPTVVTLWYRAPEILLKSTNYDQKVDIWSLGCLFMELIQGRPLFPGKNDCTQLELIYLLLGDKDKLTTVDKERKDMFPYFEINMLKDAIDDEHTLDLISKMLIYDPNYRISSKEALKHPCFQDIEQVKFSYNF
Protein kinase 7 (PK7), Plasmodium falciparum 3D7 (PF3D7_0213400), sequence (Q7YTF7 1-343): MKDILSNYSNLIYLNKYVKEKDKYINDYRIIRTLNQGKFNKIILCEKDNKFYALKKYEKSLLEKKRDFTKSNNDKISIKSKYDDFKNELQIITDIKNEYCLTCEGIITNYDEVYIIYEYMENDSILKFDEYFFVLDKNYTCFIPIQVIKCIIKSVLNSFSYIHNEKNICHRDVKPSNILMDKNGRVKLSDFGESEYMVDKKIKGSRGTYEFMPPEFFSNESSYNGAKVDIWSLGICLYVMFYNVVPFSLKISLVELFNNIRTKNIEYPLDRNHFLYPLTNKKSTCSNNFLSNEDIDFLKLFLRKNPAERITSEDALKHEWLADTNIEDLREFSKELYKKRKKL
Calcium-dependent protein kinase 4 (Plasmodium falciparum (isolate 3D7)), sequence (Q8IBS5 whole entry, looked up): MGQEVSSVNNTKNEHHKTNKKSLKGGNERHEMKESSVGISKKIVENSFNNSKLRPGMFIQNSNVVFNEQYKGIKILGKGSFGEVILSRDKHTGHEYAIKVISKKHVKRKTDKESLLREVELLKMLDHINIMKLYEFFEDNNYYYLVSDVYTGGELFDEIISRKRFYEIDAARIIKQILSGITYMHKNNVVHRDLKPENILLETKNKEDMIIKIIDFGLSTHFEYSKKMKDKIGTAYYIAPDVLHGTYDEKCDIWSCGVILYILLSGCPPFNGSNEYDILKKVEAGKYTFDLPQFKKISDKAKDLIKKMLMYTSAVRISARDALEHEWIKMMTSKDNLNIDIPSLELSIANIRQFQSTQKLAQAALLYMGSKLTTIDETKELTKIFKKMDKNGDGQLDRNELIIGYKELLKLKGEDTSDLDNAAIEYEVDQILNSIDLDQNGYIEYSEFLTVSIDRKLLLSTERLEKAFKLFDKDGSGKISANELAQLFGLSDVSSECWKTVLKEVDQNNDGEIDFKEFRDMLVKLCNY
L-lactate dehydrogenase (Plasmodium falciparum (isolate CDC / Honduras)), sequence (Q27743 whole entry, looked up): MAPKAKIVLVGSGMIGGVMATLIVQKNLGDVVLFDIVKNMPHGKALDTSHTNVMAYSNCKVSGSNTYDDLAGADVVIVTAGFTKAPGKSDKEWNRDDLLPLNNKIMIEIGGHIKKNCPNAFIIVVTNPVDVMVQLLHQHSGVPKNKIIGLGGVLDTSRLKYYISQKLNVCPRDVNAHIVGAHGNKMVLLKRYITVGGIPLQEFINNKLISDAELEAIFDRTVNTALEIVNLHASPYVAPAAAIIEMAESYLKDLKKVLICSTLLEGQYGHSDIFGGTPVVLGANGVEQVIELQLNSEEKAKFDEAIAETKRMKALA

Regarding `O=C(/C=C/c1ccc(Cl)c(Cl)c1)NCCCCCN1CCC(NC(=S)Nc2ccc(Cl)cc2)CC1`, the growth inhibition in assay [1] was 41%; in assay [4], 99% (active). The inhibition is 62% (active) in assay [2] and -1% in assay [3]. For the same compound, the outcome in assay [5], in assay [6], in assay [7] and in assay [8] was inactive.

As to `CCOc1cc(C)ccc1NC1CCN(CCCCNC(=O)c2ccc(NC(=O)c3ccc(Cl)cc3)cc2)CC1`, the growth inhibition in assay [1] is 70% (active); in assay [4] it was 101% (active). The inhibition in assay [2] is 17%; in assay [3], -2%. The result in assay [5], in assay [6], in assay [7] and in assay [8] was inactive.

Turning to `CO/C(=C\C=C\c1cc2cc(Cl)c(Cl)cc2[nH]1)C(=O)NCCCN1CCN(c2cccc(OCC(=O)Nc3cccc(C(=O)c4ccccc4)c3)c2)CC1`, the values for the growth inhibition in assay [1] and in assay [4] were 88% (active) and 94% (active), respectively. The inhibition is 48% in assay [2] and 2% in assay [3]. The outcome in assay [5], in assay [6], in assay [7] and in assay [8] was inactive.

In the case of `O=S(=O)(NCCN1CCCC1)c1ccc(-c2ccc(CNCc3ccccc3)cc2)s1`, the growth inhibition in assay [1] is 17%; in assay [4] it was 94% (active). For the same compound, the inhibition in assay [2] is 34%; in assay [3], -5%. Further, the result in assay [5], in assay [6], in assay [7] and in assay [8] was inactive.

With `Cc1cccc(OC2CCN(c3ncc(C(=O)NCCCN4CCCC4=O)cc3Cl)CC2)c1`, the values for the growth inhibition in assay [1] and in assay [4] were 95% (active) and 96% (active), respectively. Besides, the figures for the inhibition in assay [2] and in assay [3] were 7% and -2%, respectively. In addition, the result in assay [5], in assay [6], in assay [7] and in assay [8] was inactive.

As for `CCNc1cc(C(=O)N[C@@H](Cc2ccccc2)[C@H](O)CNC(C)(C)c2cccc(OC)c2)cc(N2CCCC2=O)c1`, the growth inhibition in assay [1] is 99% (active); in assay [4] it was 100% (active). Moreover, the values for the inhibition in assay [2] and in assay [3] were -3% and -6%, respectively. Besides, the outcome in assay [5], in assay [6], in assay [7] and in assay [8] was inactive.

As to `O=C(Nc1cccc(C(F)(F)F)c1)Nc1ccc(Cl)c(C(F)(F)F)c1`, the growth inhibition in assay [1] and in assay [4] was 99% (active) throughout. The inhibition in assay [2] was -4%; in assay [3], -6%. For the same compound, the result in assay [5], in assay [6], in assay [7] and in assay [8] was inactive.

Take `CSc1nc2cc3c(cc2n1C(=O)c1ccc(C)cc1)OCCO3`: the figures for the growth inhibition in assay [1] and in assay [4] were -1% and 99% (active), respectively. In addition, the inhibition in assay [2] and in assay [3] was -6% throughout. Further, the outcome in assay [5], in assay [6], in assay [7] and in assay [8] was inactive.

With `NC(=O)CNC(=O)CCCN=C(N)N`, the growth inhibition in assay [1] was -2%; in assay [4], 101% (active). Further, the inhibition in assay [2] was 20%; in assay [3], 5%. In addition, the result in assay [5], in assay [6], in assay [7] and in assay [8] was inactive.

Consider `C[C@@H](COc1ccccc1)NCC(O)c1ccc([N+](=O)[O-])c(OCc2ccccc2)c1` (stereo not given in full), for which the results for the growth inhibition in assay [1] and in assay [4] were 64% (active) and 93% (active), respectively. The inhibition was 5% in assay [2] and 7% in assay [3]. The outcome in assay [5], in assay [6], in assay [7] and in assay [8] was inactive.

Consider `COc1ccccc1Nc1nc(C)cc(NCc2ccc(-c3c(C)noc3C)cc2)n1`, for which the growth inhibition in assay [1] was 13%; in assay [4], 98% (active). Also, the inhibition in assay [2] is 12%; in assay [3] it was -6%. Besides, the result in assay [5], in assay [6], in assay [7] and in assay [8] was inactive.

For `Cc1ccc(C(=O)NC2CC2)cc1-c1ccc2c(cnn2S(=O)(=O)c2ccc(F)cc2)c1`, the growth inhibition in assay [1] is 69% (active); in assay [4] it was 93% (active). Further, the inhibition in assay [2] is 7%; in assay [3], -2%. Further, the result in assay [5], in assay [6], in assay [7] and in assay [8] was inactive.

Take `Cc1cccc(CC(N)=NCCCCCCN=C(N)Cc2cccc(C)c2)c1`: the growth inhibition in assay [1] and in assay [4] was 97% (active) in each case. In addition, the inhibition is 12% in assay [2] and 3% in assay [3]. The result in assay [5], in assay [6], in assay [7] and in assay [8] was inactive.

With `O=C1C2=C(Nc3ccccc3SC2c2cccs2)c2ccccc21` (stereo not given), the growth inhibition is 93% (active) in assay [1] and 96% (active) in assay [4]. Moreover, the inhibition in assay [2] is 8%; in assay [3], 5%. Besides, the result in assay [5], in assay [6], in assay [7] and in assay [8] was inactive.

On to `COc1cc2c(c(Cl)c1OC)CCN(Cc1ccccc1)CC2c1ccc(C(N)=O)cc1` (stereo not given), for which the growth inhibition is 60% (active) in assay [1] and 97% (active) in assay [4]. The inhibition in assay [2] was 7%; in assay [3], -5%. For the same compound, the result in assay [5], in assay [6], in assay [7] and in assay [8] was inactive.

Turning to `CCCCCCNCCOc1ccc(-c2nc(-c3ccccc3)c(-c3ccccc3)[nH]2)cc1`, the growth inhibition in assay [1] is 39%; in assay [4] it was 98% (active). Further, the inhibition was 14% in assay [2] and -4% in assay [3]. Moreover, the outcome in assay [5], in assay [6], in assay [7] and in assay [8] was inactive.

Turning to `S=C(Nc1cccc(Cl)c1)NC1CCN(c2ccnc3cc(Cl)ccc23)C1` (stereo not given), the growth inhibition was 89% (active) in assay [1] and 100% (active) in assay [4]. Moreover, the results for the inhibition in assay [2] and in assay [3] were 16% and -3%, respectively. Besides, the result in assay [5], in assay [6], in assay [7] and in assay [8] was inactive.

Consider `CN(C)c1ccc(CN2CCCCC(NC(=O)c3cc(-c4ccccc4F)cs3)C2)cc1` (stereo not given), for which the growth inhibition was 28% in assay [1] and 100% (active) in assay [4]. Further, the inhibition in assay [2] is 13%; in assay [3], 5%. Moreover, the result in assay [5], in assay [6], in assay [7] and in assay [8] was inactive.

For the compound `CC[C@H](C)CNC(=O)c1ccc(-c2cccc(CN3CCC(N4CCCC4)CC3)c2)nc1`, the growth inhibition in assay [1] is 7%; in assay [4], 91% (active). Also, the results for the inhibition in assay [2] and in assay [3] were -1% and -7%, respectively. For the same compound, the result in assay [5], in assay [6], in assay [7] and in assay [8] was inactive.

Regarding `NCCCCNc1cc(-c2ccnc(Nc3cccc(Cl)c3)n2)ccn1`, the results for the growth inhibition in assay [1] and in assay [4] were 91% (active) and 94% (active), respectively. The inhibition in assay [2] was 46%; in assay [3], 1%. Also, the outcome in assay [5], in assay [6], in assay [7] and in assay [8] was inactive.

The values are drawn from PubChem BioAssay.
